High-throughput results (PubChem BioAssay)
RE007 growth inh = less growth of the S. pombe RE007 Vpr strain. S. pombe RE007 Vpr strain, BacTiter-Glo ATP luminescence, 24 h. Potency, µM (doses to about 92.2 µM), inactives show at the top dose activity change, negative = less growth, most hits filed as inhibitors. actives 0.21% (n = 360,000). AID 651644; active = well fitted falling curve with a large enough effect; inconclusive = small, poorly fitted or top-dose-only effect; inactive = no such curve, though single readings can be large or run the other way; also: nearly all actives have a fitted effect of over 50% in size
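Fission yeast RE007 carrying one integrated HIV-1 vpr copy, seeded at OD 0.01 in PMG+AL medium with 23 nL pinned compound. Grown 24 h at 30 degrees; viability read by BacTiter-Glo luminescence after 5 min.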
Sm TGR inh = S. mansoni TGR enzyme inhibition | Q962Y6 | purified TGR, DTNB reduction, TNB absorbance 405 nm | Potency, µM (series often up to 114 µM), for inactives: top-dose activity change, negative = inhibition, actives largely listed as inhibitors | actives 3% (n = 360,000) | AID 485364; also: nearly all actives have a fitted effect of over 60% in size
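Kinetic colorimetric format: TGR-catalysed, NADPH-driven DTNB reduction monitored via TNB absorbance. Enzyme dispensed at 20 nM; compound exposure 15 min at room temperature before reaction start.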
Tb PYK inh = blocks Trypanosoma brucei pyruvate kinase | AID 624173 | Q57TT1 | actives 0.12% (n = 410,000) | TbPYK enzyme, Kinase-Glo Plus ATP luminescence, 45 min | Potency, µM (titrated, usually from 76.8 µM), without a hit: at the top dose activity, negative = inhibition, most hits filed as inhibitors; also: nearly all actives have a fitted effect of over 50% in size
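ADP (130 uM final) triggers the TbPYK reaction after compound addition; incubation is 45 min at room temperature. Kinase-Glo Plus is then added and luminescence imaged. Normalized data are fitted to concentration-effect curves.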
AMA1-RON2 inh = AMA1-RON2 (P. falciparum) interaction inhibition; actives 0.2% (n = 360,000); AID 720542; Potency, µM (top dose mostly 58.2 µM), without a hit: at the highest dose activity change, negative = inhibition, usual class: inhibitors; AlphaScreen AMA1-biotinylated RON2 peptide binding;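 also: 0% = vehicle wells and -100% = peptide control; nearly all actives have a fitted effect of over 45% in size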
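AMA1 (3D7) with his tag at 25 nM final met compounds first, then biotinylated RON2 peptide at 25 nM; detection used donor plus acceptor beads, 10 µg/mL apiece, read by AlphaScreen after 30 min at room temperature.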
LmPK inhibitor = LmPK (Leishmania mexicana) enzyme inhibition | Q27686 | purified LmPK, Kinase-Glo ATP luminescence, 1 h | Potency, µM (highest dose often 57.5 µM), for the others: at the top dose activity change, negative = inhibition, actives largely listed as inhibitors | actives 0.37% (n = 290,000)
Target sequence (Q27686 whole entry, looked up): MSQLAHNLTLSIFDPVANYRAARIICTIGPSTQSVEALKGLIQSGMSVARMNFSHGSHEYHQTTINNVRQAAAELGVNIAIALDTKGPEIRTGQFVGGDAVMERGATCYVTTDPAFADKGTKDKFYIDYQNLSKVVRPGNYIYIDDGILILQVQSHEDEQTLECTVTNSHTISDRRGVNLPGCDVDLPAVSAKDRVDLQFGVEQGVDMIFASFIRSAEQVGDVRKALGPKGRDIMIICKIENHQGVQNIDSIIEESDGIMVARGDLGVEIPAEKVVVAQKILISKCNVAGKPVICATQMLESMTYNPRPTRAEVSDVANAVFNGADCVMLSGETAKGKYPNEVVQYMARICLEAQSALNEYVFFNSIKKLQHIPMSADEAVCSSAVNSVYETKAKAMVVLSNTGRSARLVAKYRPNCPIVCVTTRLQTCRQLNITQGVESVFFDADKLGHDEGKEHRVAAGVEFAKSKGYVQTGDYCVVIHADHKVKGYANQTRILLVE
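Purified LmPK (0.1 nM) converted ADP (0.1 mM) to ATP with PEP (0.5 mM) in imidazole buffer pH 7.2 with KCl and MgCl2, 1 h at room temperature. ATP was read by Kinase-Glo luminescence; data normalized to uninhibited and no-enzyme controls.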
* marks the source's active call; other numbers are inactive results; u = inconclusive; x = no result shown; [ ] = dose if it differs, or a comment. Hits are enriched below; roughly 3.2% of the tested compounds scored in any of these assays. Unless noted, calls follow the shape of the dose curve; as a rule, active = well fitted curve in the direction sought with a large enough effect; inconclusive = small, poorly fitted or top-dose-only effect, or another doubt; inactive = no such curve, though single readings can be large; an effect the other way counts as inactive or inconclusive. Unless noted, % is scaled to controls: 0 for no effect and ±100 for the full control effect; potency is read from the fitted curve at half-maximal effect.

SMILES | RE007 growth inh | Sm TGR inh | Tb PYK inh | AMA1-RON2 inh | LmPK inhibitor
O=C(COc1cccc2c1CCN(Cc1ccccc1F)C2=O)N1CCCCC1 | 38% | 89µM* | 2% | -5% | -3%
Cc1ccc(CNS(=O)(=O)c2c(C)nc3sc(C)cn3c2=O)cc1 | x | -7% | -3% | x | x
O=C(Nc1ccc(F)c(Cl)c1)C1CCCN(c2ncnc3onc(-c4ccc(F)cc4)c23)C1 (stereo not drawn) | x | 50µM* | 6% | x | x
Cc1ccc(-c2csc(NC(=O)C3=COCCO3)n2)cc1 | u | -11% | -12% | -14% | -1%
CC1CSc2nc3sc4c(c3c(=O)n21)CCCC4 (stereo not drawn) | 22µM* | 0% | -19% | -11% | -5%
Cc1ccccc1OCc1nc2ccccc2c(=O)n1/N=C/c1ccco1 | 7% | 40µM* | -1% | -16% | 1%
CSc1nc(N(C)CCO)c2sc3nc(-c4ccco4)c4c(c3c2n1)CCC4 | -3% | 1.4µM* | -10% | 12µM* | 0%
CN(Cc1ccccc1)C(=O)c1ccco1 | 4% | 1% | -1% | -11% | -2%
Cc1cccc(NC(=O)CSc2nc3ccccc3c3nc(CCn4cncc4C)nn23)c1 | x | -3% | 28% | x | x
CCc1ccccc1NC(=O)Cn1c(=O)n(Cc2ccc(OC)cc2)c(=O)c2oc3ccccc3c21 | x | 1% | -3% | x | x
Cc1cc(C)cc(NC(=O)c2cc(S(=O)(=O)N3CCOCC3)cn2C)c1 | x | 4% | -1% | x | x
CN(C)c1ccc(/C=C/c2ccc3ccccc3n2)cc1 | u | u | u | 2% | u
COc1ccc(CCC(C)N2CCC(Oc3ccc(C(=O)N4CCCC4)cc3)CC2)cc1 (stereo not drawn) | -3% | 28µM* | 3% | -1% | -9%
CN(C)S(=O)(=O)c1cc(NC(=O)CN2CCN(c3ccc(O)cc3)CC2)ccc1Cl | 2% | 79µM* | -8% | -1% | u
COCCOC(=O)c1[nH]c2c(c1C)C(=O)CC(c1ccco1)C2 (stereo not drawn) | -4% | 45µM* | -4% | -29% | 5%
Cc1ccc(-n2c(-c3cnccn3)n[nH]c2=S)c(Br)c1 | 0% | 12% | u | -3% | 32µM*
O=C(Sc1ccc(Cl)cc1)c1ccccn1 | 22µM* | x | -7% | 40% | x
O=C(O)CCc1ccc(-c2cccs2)n1NC(=O)c1ccco1 | 7% | u | -5% | -6% | -1%
Cc1ccc2cc(C(c3nnnn3C3CCCC3)N3CCN(c4ccccc4)CC3)c(=O)[nH]c2c1 (stereo not drawn) | -13%[3.69 µM] | 13µM* | x | -6% | 5%
O=C(Nc1ccc2nc(-c3ccco3)c(-c3ccco3)nc2c1)NC1CC1 | -5% | u | u | u | -5%
Cc1ccc(CN(C(=O)COc2ccc(Cl)cc2Cl)C2CCS(=O)(=O)C2)o1 (stereo not drawn) | x | -8% | 1% | x | x
CCCCc1nc2c(c3c1C[C@H](C)OC3)CN(C(=O)Nc1cccc(C#N)c1)CC2 | x | x | x | x | -4%[11.5 µM]
CC(=O)N1CCc2cc([N+](=O)[O-])ccc21 | 16% | x | 4% | -14% | x
COc1cccc(NC(=O)c2oc3ccc(S(=O)(=O)N4CCC5(CC4)OCCO5)cc3c2C)c1 | x | 7% | -11% | x | x
COc1cccc(C(=O)NN2C(=O)C3C4C=CC(O4)C3C2=O)c1 (stereo not drawn) | -3% | 20µM* | -10% | 4% | -1%
SMILES | RE007 growth inh | Sm TGR inh | Tb PYK inh | AMA1-RON2 inh | LmPK inhibitor
Cc1ccc(C2=NO[C@@](CC(=O)O)(C(=O)Nc3ccc4c(c3)OCCO4)C2)cc1 | 3% | 14µM* | -6% | 6% | -1%
COc1ccccc1/C=C/CN1CCN(Cc2ccc(C)o2)C(CCO)C1 (stereo not drawn) | -9% | 45µM* | -8% | 10% | 8%
COc1ccc(C(=O)N2CCN(c3nc4c(C)c(Cl)ccc4s3)CC2)c(OC)c1 | x | 0% | 2% | x | x
CN(C)/C=N/c1sc2c(c1C(N)=O)CCCC2 | 6% | -2% | -7% | 0% | -20%
CNC[C@@H]1CC[C@@H](N)[C@@H](O[C@H]2[C@H](O)[C@@H](O[C@H]3OC[C@](C)(O)[C@H](NC)[C@H]3O)[C@H](N)C[C@@H]2N)O1 | x | x | 0% | x | x
CCOC(=O)c1c(/N=C/c2c(O)n(-c3cccc(C)c3)c(=O)[nH]c2=O)sc2c1CCCC2 | -18% | 89µM* | -26% | -10% | 1%
O=C(CSCc1ccc(Cl)cc1)NCCSCc1ccco1 | -6% | 28µM* | -2% | 3% | 7%
Nc1c(C(=O)N/N=C/c2cccnc2)oc2nc(-c3ccccc3)cc(-c3ccco3)c12 | 1% | u | -9% | 50% | 2%
Cc1cc(OCc2nc(-c3cccnc3)no2)c(C)cc1Br | 3% | 6% | 4% | 2% | -3%
Cc1cccc(C)c1NC(=O)CCCCCC1NC(=O)NC1C (stereo not drawn) | -7% | 25µM* | -3% | -13% | 1%
Cn1c(=O)c2c([nH]c(=S)n2Cc2ccc(Cl)cc2)n(C)c1=O | 9% | 7% | 3.5µM* | 0% | u
CCN(CC)CCCN1C(=O)C(O)=C(C(=O)c2ccc(C)o2)C1c1ccc(C)o1 (stereo not drawn) | -3% | 50µM* | -10% | 0%[11.6 µM] | 2%
COc1ccc(-c2n[nH]c(=S)n2/N=C/c2cccn2C)cc1 | 3% | 5% | 2.5µM* | 67% | -4%
Cc1cc2oc(=O)c(CC(=O)NCCc3ccccc3F)c(C)c2c2occ(C(C)(C)C)c12 | x | 5% | -6% | x | x
OC[C@H]1O[C@@H](n2cnc3c2NC=NC[C@@H]3O)C[C@H]1O | x | x | 0% | x | x
O=C1C2C3c4ccccc4C(c4ccccc43)C2C(=O)N1c1cccnc1 (stereo not drawn) | 2% | -1% | -10% | 14% | 1%
Cc1c(N2C(=O)/C(=C/C3CC=CCC3)SC2=S)c(=O)n(-c2ccccc2)n1C (stereo not drawn) | 17% | 7.9µM* | -16% | -6% | 0%
Cc1oc(-c2ccc(Cl)cc2)nc1CSc1nnc(C)n2c1cc1sccc12 | x | 4% | -2% | x | x
Cc1ccc2cc(C(c3nnnn3Cc3ccccc3)N3CCN(c4ccccc4)CC3)c(=O)[nH]c2c1 (stereo not drawn) | 5% | 22µM* | 1% | -24% | 7%
CC(=O)Nc1cc2ccccc2oc1=O | 5% | 9% | 6% | -7% | 0%
Cc1ccc(C)c(NC(=O)CSc2nncn3c2cc2sccc23)c1 | x | 4% | 3% | x | x
O=C(/C=C/c1ccco1)NC(=S)Nc1ccc(C(=O)O)cc1 | -5% | 7.1µM* | -8% | -9% | -3%
